# Measurements reported in PubChem BioAssay (Tox21).
# Values without a mark were called inactive. Results filed as inconclusive are left out. A call without a number means that no potency is given here. The source made the active and inactive calls. Calls follow the shape of the dose curve; as a rule, active = well fitted curve in the direction sought with a large enough effect in the repeat runs; inconclusive = weak or mixed curves; inactive = no such curve, though single readings can be large; an effect the other way counts as inactive or inconclusive.
# How the values were obtained:
# [1] = qHTS RealTime-Glo MT Cell Viability Assay in HepG2 cells - 40 hour (AID 1224870); also: nearly all actives have a fitted effect of over 50% in size
# Summary of the method: (§1)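 HepG2 cells mixed with RealTime-Glo MT reagents (NanoLuc plus cell-permeant prosubstrate) were seeded at 600 cells/well, incubated 5 h at 37 C/5% CO2, then pinned with compounds in DMSO; nonlytic luminescence tracked viability during 40 h treatment.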
# [2] = A CellTox Green Cytotoxicity Assay to monitor cytotoxicity in HEK293 cells - 40 hour (AID 1224871); also: nearly all actives have a fitted effect of over 45% in size; also: potency is read from the fitted curve at half-maximal effect
# Summary of the method: (§2)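 Fluorescence intensity, read at 0, 8, 16, 24, 32 and 40 h of compound treatment, reflected dye binding to DNA of dead HEK293 cells; compounds (23 nL, DMSO) were added 5 h after plating cells with reagent.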
# [3] = qHTS RealTime-Glo MT Cell Viability Assay in HEK293 cells - 16 hour (AID 1224872); also: top concentration of the series differs between compounds; nearly all actives have a fitted effect of over 50% in size
# Summary of the method: (§3)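 Viability tracked continuously by luminescence as live cells reduce a prosubstrate for NanoLuc; HEK293 cells preincubated 5 h, compound-treated at 37 C, and read at 0, 8, 16, 24, 32 and 40 h.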
# [4] = qHTS RealTime-Glo MT Cell Viability Assay in HepG2 cells - 8 hour (AID 1224873); also: nearly all actives have a fitted effect of over 55% in size
# Summary of the method: as §1
# [5] = qHTS RealTime-Glo MT Cell Viability Assay in HEK293 cells - 40 hour (AID 1224874); settings: RealTime-Glo luminescence; max response: active compounds read low; also: nearly all actives have a fitted effect of over 50% in size
# Summary of the method: (§4)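 Viable HEK293 cells reduce a cell-permeant prosubstrate; the product diffuses out and is consumed by NanoLuc in the medium to give light. Compounds went in after a 5 h incubation and plates were read over the treatment course.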
# [6] = A CellTox Green Cytotoxicity Assay to monitor cytotoxicity in HEK293 cells - 24 hour (AID 1224875); also: series mostly up to about 77 µM; nearly all actives have a fitted effect of over 45% in size
# Summary of the method: as §2
# [7] = A CellTox Green Cytotoxicity Assay to monitor cytotoxicity in HepG2 cells - 16 hour (AID 1224876); also: nearly all actives have a fitted effect of over 45% in size; also: potency is read from the fitted curve at half-maximal effect
# Summary of the method: (§5)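 Using 1536-well format, dye-containing HepG2 suspension was seeded, allowed 5 h at 37 C/5% CO2, dosed by pintool with compounds, positive and negative controls, and imaged for fluorescence across 40 h.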
# [8] = qHTS RealTime-Glo MT Cell Viability Assay in HepG2 cells - 32 hour (AID 1224877); also: nearly all actives have a fitted effect of over 55% in size
# Summary of the method: (§6)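 Viability was tracked continuously by NanoLuc luminescence from prosubstrate reduced by living HepG2 cells, at successive time points over 40 h of compound exposure. Cells with reagent were preincubated 5 h at 37 °C before compound addition.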
# [9] = A CellTox Green Cytotoxicity Assay to monitor cytotoxicity in HepG2 cells - 24 hour (AID 1224878); also: nearly all actives have a fitted effect of over 45% in size; also: potency is read from the fitted curve at half-maximal effect
# Summary of the method: as §5
# [10] = A CellTox Green Cytotoxicity Assay to monitor cytotoxicity in HepG2 cells - 40 hour (AID 1224879); also: nearly all actives have a fitted effect of over 40% in size; also: potency is read from the fitted curve at half-maximal effect
# Summary of the method: as §5
# [11] = qHTS RealTime-Glo MT Cell Viability Assay in HEK293 cells - 0 hour (AID 1224880)
# Summary of the method: as §4
# [12] = A CellTox Green Cytotoxicity Assay to monitor cytotoxicity in HEK293 cells - 32 hour (AID 1224881); also: nearly all actives have a fitted effect of over 40% in size; also: potency is read from the fitted curve at half-maximal effect
# Summary of the method: as §2
# [13] = A CellTox Green Cytotoxicity Assay to monitor cytotoxicity in HepG2 cells - 32 hour (AID 1224883); also: nearly all actives have a fitted effect of over 50% in size; also: potency is read from the fitted curve at half-maximal effect
# Summary of the method: as §5
# [14] = A CellTox Green Cytotoxicity Assay to monitor cytotoxicity in HEK293 cells - 8 hour (AID 1224884); also: nearly all actives have a fitted effect of over 35% in size
# Summary of the method: as §2
# [15] = qHTS RealTime-Glo MT Cell Viability Assay in HepG2 cells - 16 hour (AID 1224885); also: nearly all actives have a fitted effect of over 50% in size
# Summary of the method: as §6
# [16] = qHTS RealTime-Glo MT Cell Viability Assay in HEK293 cells - 24 hour (AID 1224886)
# Summary of the method: as §3
# [17] = qHTS RealTime-Glo MT Cell Viability Assay in HepG2 cells - 0 hour (AID 1224889); also: nearly all actives have a fitted effect of over 50% in size
# Summary of the method: as §6
# [18] = qHTS RealTime-Glo MT Cell Viability Assay in HEK293 cells - 8 hour (AID 1224887)
# Summary of the method: as §4
# [19] = A CellTox Green Cytotoxicity Assay to monitor cytotoxicity in HepG2 cells - 0 hour (AID 1224882); also: nearly all actives have a fitted effect of over 35% in size
# Summary of the method: as §5
# [20] = A CellTox Green Cytotoxicity Assay to monitor cytotoxicity in HEK293 cells - 16 hour (AID 1224888); also: nearly all actives have a fitted effect of over 35% in size
# Summary of the method: as §2
smiles,measurement,setting,value
CC(=O)N(CC(O)CO)c1c(I)c(C(=O)NCCO)c(I)c(C(=O)NCC(O)CO)c1I (stereo not given),Potency,[1],inactive
same,Potency,[2],inactive
same,Potency,[3],inactive
same,Potency,[4],inactive
same,max response,[5],9.14%
same,Potency,[6],inactive
same,Potency,[7],inactive
same,Potency,[8],inactive
same,Potency,[9],inactive
same,Potency,[10],inactive
same,Potency,[11],inactive
same,Potency,[12],inactive
same,Potency,[13],inactive
same,Potency,[14],inactive
same,Potency,[15],inactive
same,Potency,[16],inactive
same,Potency,[17],inactive
N[C@H](C(=O)O)c1ccc(O)cc1,"activity change, negative = cytotoxic",[1],1.99% [at 15.8 µM]
same,Potency,[2],inactive
same,"activity change, negative = cytotoxicity",[3],4.17% [at 15.8 µM]
same,"viability change, negative = cytotoxic",[4],0.244% [at 15.8 µM]
same,max response,[5],2.28%
same,activity change,[6],"0.19% [at 15.8 µM, active compounds read high]"
same,cytotoxicity increase,[7],-12.1% [at 15.8 µM]
same,"activity change, negative = cytotoxic",[8],3.27% [at 15.8 µM]
same,cytotoxicity,[9],-8.13% [at 15.8 µM]
same,cytotoxicity increase,[10],-4.58% [at 15.8 µM]
same,"activity change, negative = cytotoxicity",[11],-0.65% [at 15.8 µM]
same,Potency,[12],inactive
same,cytotoxicity increase,[13],-6.23% [at 15.8 µM]
same,cytotoxicity increase,[14],0.0185% [at 15.8 µM]
same,"activity change, negative = cytotoxic",[15],1.01% [at 15.8 µM]
same,"activity change, negative = cytotoxicity",[16],1.77% [at 15.8 µM]
same,"activity change, negative = cytotoxicity",[17],1.28% [at 15.8 µM]
C=C(C)C(=O)OCCCCCCCC(C)C,Potency,[1],inactive
same,Potency,[2],inactive
same,Potency,[3],inactive
same,Potency,[4],inactive
same,max response,[5],-8.22%
same,Potency,[6],inactive
same,Potency,[7],inactive
same,Potency,[8],inactive
same,Potency,[9],inactive
same,Potency,[10],inactive
same,Potency,[11],inactive
same,Potency,[12],inactive
same,Potency,[13],inactive
same,Potency,[14],inactive
same,Potency,[15],inactive
same,Potency,[16],inactive
same,Potency,[18],inactive
same,Potency,[17],inactive
CC(=O)CC(C)C,Potency,[1],inactive
same,Potency,[2],inactive
same,Potency,[3],inactive
same,Potency,[4],inactive
same,max response,[5],14.5%
same,Potency,[7],inactive
same,Potency,[8],inactive
same,Potency,[9],inactive
same,Potency,[10],inactive
same,Potency,[11],inactive
same,Potency,[12],inactive
same,Potency,[19],inactive
same,Potency,[13],inactive
same,Potency,[14],inactive
same,Potency,[15],inactive
same,Potency,[16],inactive
same,Potency,[18],inactive
same,Potency,[20],inactive
same,Potency,[17],inactive
N=C(N)c1ccc2cc(OC(=O)c3ccc(N=C(N)N)cc3)ccc2c1,Potency,[1],inactive
same,Potency,[2],inactive
same,Potency,[3],inactive
same,Potency,[4],inactive
same,max response,[5],1.38%
same,Potency,[7],inactive
same,Potency,[8],inactive
same,Potency,[9],inactive
same,Potency,[10],inactive
same,Potency,[11],inactive
same,Potency,[12],inactive
same,Potency,[19],inactive
same,Potency,[13],inactive
same,Potency,[14],inactive
same,Potency,[15],inactive
same,Potency,[16],inactive
same,Potency,[18],inactive
same,Potency,[20],inactive
same,Potency,[17],inactive
c1ccc(CC2=NCCN2)cc1,Potency,[1],inactive
same,Potency,[2],inactive
same,Potency,[3],inactive
same,Potency,[4],inactive
same,max response,[5],-5.85%
same,Potency,[7],inactive
same,Potency,[8],inactive
same,Potency,[9],inactive
same,Potency,[10],inactive
same,Potency,[11],inactive
same,Potency,[12],inactive
same,Potency,[19],inactive
same,Potency,[13],inactive
same,Potency,[14],inactive
same,Potency,[15],inactive
same,Potency,[16],inactive
same,Potency,[18],inactive
same,Potency,[20],inactive
same,Potency,[17],inactive
ClC(Cl)(Br)Br,Potency,[1],inactive
same,Potency,[2],inactive
same,Potency,[3],inactive
same,Potency,[4],inactive
same,max response,[5],-1.43%
same,Potency,[7],inactive
same,Potency,[8],inactive
same,Potency,[9],inactive
same,Potency,[10],inactive
same,Potency,[11],inactive
same,Potency,[12],inactive
same,Potency,[19],inactive
same,Potency,[13],inactive
same,Potency,[14],inactive
same,Potency,[15],inactive
same,Potency,[16],inactive
same,Potency,[18],inactive
same,Potency,[20],inactive
same,Potency,[17],inactive
N[C@@H](C(=O)N[C@@H]1C(=O)N2C(C(=O)O)=C(Cl)CS[C@H]12)c1ccccc1,"activity change, negative = cytotoxic",[1],0.227% [at 6.97 µM]
same,cytotoxicity increase,[2],2.56% [at 6.97 µM]
same,"activity change, negative = cytotoxicity",[3],12.8% [at 6.97 µM]
same,"viability change, negative = cytotoxic",[4],3.66% [at 6.97 µM]
same,max response,[5],6.7%
same,activity change,[6],"0.0795% [at 6.97 µM, active compounds read high]"
same,cytotoxicity increase,[7],-14% [at 6.97 µM]
same,"activity change, negative = cytotoxic",[8],1.49% [at 6.97 µM]
same,cytotoxicity,[9],-20.4% [at 6.97 µM]
same,cytotoxicity increase,[10],-14.3% [at 6.97 µM]
same,"activity change, negative = cytotoxicity",[11],12.5% [at 6.97 µM]
same,cytotoxicity increase,[12],-0.855% [at 6.97 µM]
same,cytotoxicity increase,[13],-17.5% [at 6.97 µM]
same,cytotoxicity increase,[14],0.155% [at 6.97 µM]
same,"activity change, negative = cytotoxic",[15],1.78% [at 6.97 µM]
same,"activity change, negative = cytotoxicity",[16],7.93% [at 6.97 µM]
same,"activity change, negative = cytotoxicity",[18],11.8% [at 6.97 µM]
same,activity change,[20],"1.42% [at 6.97 µM, active compounds read high]"
same,"activity change, negative = cytotoxicity",[17],1.57% [at 6.97 µM]
CN1CC(=O)NC1=N,Potency,[1],inactive
same,Potency,[2],inactive
same,Potency,[3],inactive
same,Potency,[4],inactive
same,max response,[5],9.12%
same,Potency,[6],inactive
same,Potency,[7],inactive
same,Potency,[8],inactive
same,Potency,[9],inactive
same,Potency,[10],inactive
same,Potency,[11],inactive
same,Potency,[12],inactive
same,Potency,[13],inactive
same,Potency,[14],inactive
same,Potency,[15],inactive
same,Potency,[16],inactive
same,Potency,[18],inactive
same,Potency,[20],inactive
same,Potency,[17],inactive
CCCCC(CC)COC(=O)c1ccccc1O (stereo not given),Potency,[1],inactive
same,Potency,[2],inactive
same,Potency,[3],inactive
same,Potency,[4],inactive
same,max response,[5],0.0024%
same,Potency,[6],inactive
same,Potency,[7],inactive
same,Potency,[8],inactive
same,Potency,[9],inactive
same,Potency,[10],inactive
same,Potency,[11],inactive
same,Potency,[12],inactive
same,Potency,[13],inactive
same,Potency,[14],inactive
same,Potency,[15],inactive
same,Potency,[16],inactive
same,Potency,[20],inactive
same,Potency,[17],inactive
Cc1sccc1Br,Potency,[1],inactive
same,Potency,[2],inactive
same,Potency,[3],inactive
same,Potency,[4],inactive
same,max response,[5],6.36%
same,Potency,[6],inactive
same,Potency,[7],inactive
same,Potency,[8],inactive
same,Potency,[9],inactive
same,Potency,[10],inactive
same,Potency,[11],inactive
same,Potency,[12],inactive
same,Potency,[13],inactive
same,Potency,[14],inactive
same,Potency,[15],inactive
same,Potency,[16],inactive
same,Potency,[20],inactive
same,Potency,[17],inactive
CCCc1cc(C(N)=S)ccn1,Potency,[1],inactive
same,Potency,[2],inactive
same,Potency,[3],inactive
same,Potency,[4],inactive
same,max response,[5],2.82%
same,Potency,[7],inactive
same,Potency,[8],inactive
same,Potency,[9],inactive
same,Potency,[10],inactive
same,Potency,[11],inactive
same,Potency,[12],inactive
same,Potency,[19],inactive
same,Potency,[13],inactive
same,Potency,[14],inactive
same,Potency,[15],inactive
same,Potency,[16],inactive
same,Potency,[18],inactive
same,Potency,[20],inactive
same,Potency,[17],inactive
O=C(c1ccccc1)C1CCCCC1,Potency,[1],inactive
same,Potency,[2],24.5 µM (active)
same,Potency,[3],inactive
same,Potency,[4],inactive
same,max response,[5],-10.1%
same,Potency,[7],43.6 µM (active)
same,Potency,[8],inactive
same,Potency,[9],49 µM (active)
same,Potency,[10],49 µM (active)
same,Potency,[11],inactive
same,Potency,[12],24.5 µM (active)
same,Potency,[19],inactive
same,Potency,[13],49 µM (active)
same,Potency,[14],inactive
same,Potency,[15],inactive
same,Potency,[16],inactive
same,Potency,[18],inactive
same,Potency,[20],inactive
same,Potency,[17],inactive
